Experimental data: PubChem BioAssay (NCATS)
“And” between values parts separate entries of the source, which are not always exact repeats. Identical values can stand only once. Results filed as inconclusive are left out. The source made the active and inactive calls. Calls come from the whole dose curve; as a rule, active = well fitted inhibition curve with a large enough effect; inconclusive = small, poorly fitted or top-dose-only effect; inactive = flat fitted curve, though single readings scatter.

Test: qHTS profiling for inhibitors of Plasmodium falciparum proliferation (AID 504749); note: nearly all actives have a fitted effect of over 60% in size
Details: P. falciparum in erythrocytes, SYBR Green DNA, 72 h; parasite line B
Summary of the method: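 Each compound contacts P. falciparum-infected red blood cells for 72 h at 37 C; lysis buffer (Tris, EDTA, saponin, Triton X, SYBR Green I) is added and fluorescence measured next morning; values normalized to controls.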
Potency is the fitted concentration of half-maximal effect.

SMILES | Potency
CC(C)(O)C(Cl)(Cl)Cl | 12.6 µM (active)
CC[n+]1c(-c2ccccc2)c2cc(N)ccc2c2ccc(N)cc21 | 112 nM (active) and 316 nM (active)
Clc1ccc(CO/N=C(\Cn2ccnc2)c2ccc(Cl)cc2Cl)c(Cl)c1 | 2.82 µM (active)
N#Cc1nn(-c2c(Cl)cc(C(F)(F)F)cc2Cl)c(N)c1S(=O)C(F)(F)F (centres undefined) | 8.91 µM (active)
